Source: PubChem BioAssay (Sanford-Burnham Center for Chemical Genomics)
Compounds with a hit are over-represented: about 4% of the library has one in this group of screens.
KKLEB tox – cytotoxicity in KKLEB CF airway cells, primary screen, cytotoxicity control for CF NF-kB inhibitor project, cell-based, uHTS, fluorescence assay plates; KKLEB CF airway cells viability, ATPlite luminescence, overnight; active compounds read low; cells stimulated with P. aeruginosa culture filtrate; activity change (cytotoxicity), % at 5 µM; 360,000 tested, 0.36% active; AID 602141, 2011;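 active = corrected activity change at or below -50% at 5 µM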
CF NFkB block – inhibitors of PAF-induced NF-kB signaling, primary screen, cell-based, GFP fluorescence, uHTS; 360,000 tested, 0.86% active; KKLEB NF-kB-GFP reporter, GFP fluorescence overnight; inhibition, % at 5 µM;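 active = at least 50% inhibition at 5 µM, scaled per plate between neutral and stimulator controls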;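 also: PAF is a Pseudomonas aeruginosa culture filtrate used as stimulus; plate controls were PAF-stimulated DMSO wells for no effect and unstimulated DMSO wells for full effect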
Peg3 promoter – Peg3 promoter-driven luciferase inhibitors, primary screen, cell-based, HeLa, luciferase luminescence; HeLa PEG-Prom luciferase reporter, overnight; inhibition, % at 20 µM; 360,000 tested, 1.7% active;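 active = inhibition of at least 50% at 20 µM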
HIF-2a inh – HIF-2a reporter inhibitors, primary screen, luminescence, 786-0 RCC cells. 786-0 RCC cells HIF-2a reporter, luciferase luminescence, overnight. inhibition, % at 18.8 µM. 360,000 tested, 0.72% active;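 active = inhibition of the luminescence signal of 40% or more relative to plate controls, in a single-dose primary screen at 18.75 µM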
TROY signal inh – inhibitors of TROY-driven NF-kB signaling, primary screen, Q293 LMP1-TROYcd cells, NF-kB luciferase, uHTS | Q293 LMP1-TROYcd NF-kB luciferase reporter, 4 h | AID 1347056, 2019 | 360,000 tested, 0.98% active | inhibition, % at 10 µM;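 active = compounds whose plate-normalised and pattern-corrected inhibition of the luciferase reporter signal at the single screening dose is 50% or more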
TWEAK Fn14 block – inhibitors of TWEAK-Fn14 signaling, primary screen, luciferase reporter cells, uHTS; TWEAK-stimulated Fn14 reporter cells, luciferase luminescence, 8 h; inhibition, % at 10 µM; 360,000 tested, 2% active; AID 1159606, 2016; in the data active = inhibition above about 50%
* = called active by the depositor; ! = a repeat was not active.

How did FC(F)Sc1ccc(NC(=S)NC2CCCCC2)cc1 do in these assays?
KKLEB tox: 1; CF NFkB block: 7; Peg3 promoter: -158; HIF-2a inh: -248; TROY signal inh: 6; TWEAK Fn14 block: -25

How did COc1ccc(-c2cn3c4c(sc3n2)CCCC4)cc1 do in these assays?
KKLEB tox: -67*; CF NFkB block: -10; Peg3 promoter: -58; HIF-2a inh: -19; TROY signal inh: 23; TWEAK Fn14 block: 73*

How did CC(C)NC(=O)NC(=O)COC(=O)c1cccc(OC(F)F)c1 do in these assays?
KKLEB tox: -31; CF NFkB block: 1; Peg3 promoter: 5; HIF-2a inh: 3; TROY signal inh: -8; TWEAK Fn14 block: -4

How did CCc1nc2c(OCCOc3ccc(F)cc3)cccn2c1N(C=O)Cc1ccccc1 do in these assays?
KKLEB tox: -14; CF NFkB block: 5; Peg3 promoter: 4; HIF-2a inh: -3; TROY signal inh: 4; TWEAK Fn14 block: 7

What do the screens show for `c1ccc(-c2cc3ccccc3[nH]2)cc1`?
KKLEB tox: -94*; CF NFkB block: 12; Peg3 promoter: -251; HIF-2a inh: -269; TROY signal inh: -52; TWEAK Fn14 block: -27

How did Cc1ccc(N2CC3=C(C2=O)C(c2ccccc2)NC(=O)N3C)cc1 (centres undefined) do in these assays?
KKLEB tox: 6; CF NFkB block: -24; Peg3 promoter: 2; HIF-2a inh: 3; TROY signal inh: 6; TWEAK Fn14 block: 2

Results for CCCCC(CCC(=O)O)(C(=O)OCC)c1csc(Nc2ccccc2)n1 (centres undefined) ?
KKLEB tox: 0; CF NFkB block: -4; Peg3 promoter: 6; HIF-2a inh: 13; TROY signal inh: 9; TWEAK Fn14 block: -5

How did CCCCN(CC)C(=O)Cc1cn(C)c2ccccc12 do in these assays?
KKLEB tox: -6; CF NFkB block: -3; Peg3 promoter: 20; HIF-2a inh: 6; TROY signal inh: -21; TWEAK Fn14 block: 13

Results for O=NN(C(=O)NCc1cccnc1)C1CCCCC1 ?
KKLEB tox: 6; CF NFkB block: -14; Peg3 promoter: -13; HIF-2a inh: 1; TROY signal inh: 58*; TWEAK Fn14 block: 4

Results for O=C(C[C@@H]1C=C[C@@H](NC(=O)c2cccnc2)[C@@H](CO)O1)NCc1ccncn1 ?
HIF-2a inh: 4

Results for CCN(CC)S(=O)(=O)c1ccc(NC(=O)c2ccccc2N(C)S(C)(=O)=O)cc1 ?
KKLEB tox: -32; CF NFkB block: 2; Peg3 promoter: 11; HIF-2a inh: 3; TROY signal inh: 9; TWEAK Fn14 block: -7

Results for O=C1CC(c2ccc(O)c(O)c2)Oc2c1ccc(O)c2O (centres undefined) ?
KKLEB tox: -16; CF NFkB block: 12; Peg3 promoter: -21; HIF-2a inh: 13; TROY signal inh: -3; TWEAK Fn14 block: 62*

Results for O=C(NCCSCc1ccco1)c1ccc(=O)[nH]c1 ?
KKLEB tox: 1; CF NFkB block: -2; Peg3 promoter: 11; HIF-2a inh: 9; TROY signal inh: 1; TWEAK Fn14 block: 17

Results for CCOc1cc(-c2c(C)c(CC)nc(N)c2C#N)ccc1O ?
KKLEB tox: -2; CF NFkB block: 11; Peg3 promoter: 15; HIF-2a inh: 18; TROY signal inh: 18; TWEAK Fn14 block: 16

How did OC1(c2cccc(C(F)(F)F)c2)CCN(c2ncnc3c2[nH]c2ccccc23)CC1 do in these assays?
KKLEB tox: -11; CF NFkB block: -11; Peg3 promoter: 36; HIF-2a inh: 16; TROY signal inh: 53*; TWEAK Fn14 block: 58*

What do the screens show for `Cn1c(NCc2ccccc2)nc2c1c(=O)n(Cc1ccccc1)c(=O)n2C`?
KKLEB tox: -6; CF NFkB block: 9; Peg3 promoter: 27; HIF-2a inh: 32; TROY signal inh: 1; TWEAK Fn14 block: 15

How did COc1cccc(NC(=O)COC(=O)c2c3c(nc4ccccc24)CCC(C)C3)c1 (centres undefined) do in these assays?
KKLEB tox: 0; CF NFkB block: -8; Peg3 promoter: 71*; HIF-2a inh: -52; TROY signal inh: 36; TWEAK Fn14 block: 57*

What do the screens show for `CCCn1nnc(NC(=O)COc2cc(C)ccc2C(C)C)n1`?
KKLEB tox: -1; CF NFkB block: 1; Peg3 promoter: 11; HIF-2a inh: 17; TROY signal inh: -5; TWEAK Fn14 block: -2

What do the screens show for `COC(=O)c1cc(C)nc2c1C(=O)C(=O)C=C2N1CCOCC1`?
KKLEB tox: -58*; CF NFkB block: 88*; Peg3 promoter: 100*; HIF-2a inh: 83*; TROY signal inh: 43; TWEAK Fn14 block: 103*

What do the screens show for `Cc1cc(-c2nn3c(C)nnc3s2)ccc1NC(=O)C(C)(C)C`?
KKLEB tox: -4; CF NFkB block: 19; Peg3 promoter: -39; HIF-2a inh: -9; TROY signal inh: 26; TWEAK Fn14 block: 52*

What do the screens show for `CN1C(=O)[C@H]2[C@@H](c3ccc(C(F)(F)F)cc3)N[C@]3(CCCN(Cc4cccn4C)C3=O)[C@H]2C1=O`?
KKLEB tox: 0; CF NFkB block: 13; Peg3 promoter: 7; HIF-2a inh: 6; TROY signal inh: -9; TWEAK Fn14 block: 12

Results for CCC1(O)C(=O)OCc2c1cc1n(c2=O)Cc2cc3c(N)cccc3nc2-1 (centres undefined) ?
KKLEB tox: -17; CF NFkB block: 86*; Peg3 promoter: 69*; HIF-2a inh: 37; TROY signal inh: 72*; TWEAK Fn14 block: 72*

What do the screens show for `Cc1cccc(C=Nc2ccc3c(c2)oc2ccccc23)c1O`?
KKLEB tox: -6; CF NFkB block: 2; Peg3 promoter: -146; HIF-2a inh: -132; TROY signal inh: -35; TWEAK Fn14 block: -23

How did CCc1ccc2oc(-c3cccc(N)c3)nc2c1 do in these assays?
KKLEB tox: -17; CF NFkB block: -3; Peg3 promoter: -76; HIF-2a inh: -46; TROY signal inh: 34; TWEAK Fn14 block: 75*

How did COc1ccc(/C=N/Nc2snc(SC)c2C#N)cc1OC do in these assays?
KKLEB tox: -1; CF NFkB block: 3; Peg3 promoter: -269; HIF-2a inh: -240; TROY signal inh: -26; TWEAK Fn14 block: -1
